Bioassay records (PubChem BioAssay)
This excerpt belongs to a sample that is enriched for hits.
HT1080 IDH1KD tx – qHTS for induction of synthetic lethality in tumor cells producing 2HG: qHTS for the HT-1080-IDH1KD cell line | HT-1080 IDH1 knockdown viability, ATP luminescence, 48 h | Potency, µM (highest dose often 46.1 µM), inactives show at the highest dose activity, negative = toxicity, hits mostly cytotoxic | 360,000 tested, 2% active | AID 686971, 2013;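 also: potency is read from the fitted curve at half-maximal effect; 0% = DMSO wells and -100% = cell-free medium wells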
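HT-1080-IDH1KD cells (IDH1 knocked down), 750/well in RPMI with 5% FBS, treated with compound 48 h at 37 degrees C. Viability by CellTiter-Glo luminescence, normalised to DMSO and no-cell wells; concentration-response curves classed.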
HT1080-NT tox – qHTS for induction of synthetic lethality in tumor cells producing 2HG: qHTS for the HT-1080-NT fibrosarcoma cell line; HT-1080-NT fibrosarcoma viability, CellTiter-Glo ATP luminescence, 48 h; Potency, µM (highest dose often 46.1 µM), inactives show at the top dose activity, negative = less viability, usual class: cytotoxic; 360,000 tested, 1.6% active;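 also: NT is the 2HG producing partner of a matched IDH1 knockdown line; potency is read from the fitted curve at half-maximal effect; 0% = DMSO-treated cells and -100% = media-only wells without cells; nearly all actives have a fitted effect of over 55% in size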
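Viability of the 2HG-overproducing fibrosarcoma line after 48 hours of compound exposure at 37 degrees C was determined by luminescence with CellTiter-Glo, and concentration-effect curves were then fitted and categorized.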
12-LOX inh – Primary qHTS assay for inhibitors of human arachidonate 12S-lipoxygenase (ALOX12): Round 2; Polyunsaturated fatty acid lipoxygenase ALOX12 (Homo sapiens), P18054; purified 12hLO, xylenol orange hydroperoxide absorbance; Potency, µM (top dose mostly 108 µM), without a hit: at the highest dose activity change, negative = inhibition, usual class: inhibitors; 580,000 tested, 1.1% active; AID 1671190, 2021; also: potency is read from the fitted curve at half-maximal effect
Target sequence (P18054 whole entry, looked up): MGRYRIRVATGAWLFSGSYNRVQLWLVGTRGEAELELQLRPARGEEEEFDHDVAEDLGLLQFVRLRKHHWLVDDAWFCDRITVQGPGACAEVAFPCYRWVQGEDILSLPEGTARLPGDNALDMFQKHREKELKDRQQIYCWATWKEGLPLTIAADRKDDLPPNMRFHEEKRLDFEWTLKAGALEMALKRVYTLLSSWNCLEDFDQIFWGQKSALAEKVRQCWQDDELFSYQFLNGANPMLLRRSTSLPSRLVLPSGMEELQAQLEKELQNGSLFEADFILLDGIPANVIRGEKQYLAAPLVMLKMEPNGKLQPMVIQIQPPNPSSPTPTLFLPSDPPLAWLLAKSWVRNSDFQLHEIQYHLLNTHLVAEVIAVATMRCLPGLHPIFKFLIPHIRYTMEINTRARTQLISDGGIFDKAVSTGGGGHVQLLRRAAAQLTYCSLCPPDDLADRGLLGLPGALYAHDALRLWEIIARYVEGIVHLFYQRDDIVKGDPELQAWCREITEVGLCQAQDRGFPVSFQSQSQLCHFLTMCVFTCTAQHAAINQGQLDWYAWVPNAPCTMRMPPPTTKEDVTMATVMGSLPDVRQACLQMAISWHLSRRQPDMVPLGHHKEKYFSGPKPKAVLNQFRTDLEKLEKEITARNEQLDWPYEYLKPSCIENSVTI
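Hydroperoxide product was detected by ferrous iron/xylenol orange as the 573 to 405 nm absorbance ratio. Arachidonic acid at 40 uM (final) was turned over for 30 min at room temperature by 150 nM human 12hLO, pH 7.0 Hepes buffer, after 15 min compound preincubation.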
TDP1 cell noCPT – qHTS for Inhibitors of human tyrosyl-DNA phosphodiesterase 1 (TDP1): qHTS in cells in absence of CPT; AID 686978, 2013; 420,000 tested, 15% active; Potency, µM (titrated, usually from 46.2 µM), inactives show at the top dose activity change, negative = growth inhibition, hits mostly inhibitors; DT40 Tdp1-/- hTDP1 cells, no CPT, ATP luminescence, 48 h; also: potency is read from the fitted curve at half-maximal effect; nearly all actives have a fitted effect of over 55% in size
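Camptothecin absent (DMSO only). Human TDP1-complemented DT40 knockout cells, 400 cells/well, 37 °C for minimum 48 hr; ATP measured via CellTiter-Glo, 30 min dark incubation, luminescence.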
TDP1 cell CPT – qHTS for Inhibitors of human tyrosyl-DNA phosphodiesterase 1 (TDP1): qHTS in cells in presence of CPT; chicken DT40 Tdp1-/-;hTDP1 cells + 20 nM CPT, ATP luminescence, 48 h; Potency, µM (top dose mostly 46.2 µM), without a hit: at the top dose activity change, negative = growth inhibition, hits mostly inhibitors; 420,000 tested, 12% active; also: potency is read from the fitted curve at half-maximal effect; nearly all actives have a fitted effect of over 55% in size
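Chicken DT40 Tdp1-/- cells stably complemented with human TDP1 were seeded at 400 cells/well in medium containing 20 nM camptothecin, exposed to pin-transferred compounds, and grown at 37 °C for at least 48 hr. Viability was read as ATP luminescence.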
IL1B secr inh – qHTS for Inhibitors of Inflammasome Signaling: IL-1-beta AlphaLISA Primary Screen. activity change, % at 57.5 µM. THP-1 LPS/ATP IL-1B secretion, AlphaLISA, 16 h; hits give low values. AID 743279, 2014. 360,000 tested, 4.7% active; in the data active = activity change below about -50%; inconclusive = mostly about -30% to -49%
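Secreted IL-1B measured by AlphaLISA bead assay after 16 h compound exposure of THP-1 cells; compounds (final up to 57.5 uM) added 1 h before LPS (250 ng/mL) and ATP (1.25 mM) stimulation; lower signal means less secretion.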
Active calls of the source: *; i = inactive; ? = inconclusive; . = no result given; ! = not confirmed by another sample; [ ] = remark or other dose. Unless noted, calls follow the shape of the dose curve; as a rule, active = well fitted curve in the direction sought with a large enough effect; inconclusive = small, poorly fitted or top-dose-only effect, or another doubt; inactive = no such curve, though single readings can be large; an effect the other way counts as inactive or inconclusive. Unless noted, % is scaled to controls: 0 for no effect and ±100 for the full control effect.

SMILES | HT1080 IDH1KD tx | HT1080-NT tox | 12-LOX inh | TDP1 cell noCPT | TDP1 cell CPT | IL1B secr inh
COc1ccc(S(=O)(=O)c2c(C)c(C)n(C3CCCC3)c2NC(C)=O)cc1 | . | . | -6.4% | . | . | .
COc1ccc(C2C(C#N)=C(N)N(c3sc4c(c3C#N)CCCC4)C3=C2C(=O)CC(C)(C)C3)cc1 (stereo not given) | -1.3% | 1.5% | . | ? | 20.6µM* | -2.1
COC(=O)/C=C/c1cc(OC)c(OC)c(S(=O)(=O)Oc2ccc3c(c2)CCC3)c1 | . | . | -24.2% | . | . | .
O=S(=O)(c1ccc(-c2csc(=Nc3ccc(F)cc3)n2CCCCCCO)cc1)N1CCCC1 | . | . | ? | 2.59µM* | 2.91µM* | .
O=C(Nc1nnc(C2=COCCO2)o1)c1cccc([N+](=O)[O-])c1 | -0.3% | 0.9% | 8.3% | -5.6% | -8.2% | i
CCc1ccc(S(=O)(=O)Nc2cccc(-c3ccc(N4CCOCC4)nn3)c2)cc1 | . | . | -6.0% | ? | 8.2µM* | .
Cc1ccc(F)cc1C(=O)N1CCCC(c2cc(C(=O)NCc3ccc(F)cc3)no2)C1 (stereo not given) | -21.3% | -20.2% | -1.6% | 14.6µM* | ? | ?
O=C(Nc1ccccc1)N1CCCN(CCc2ccncc2)CC1 | . | . | 79.6% | . | . | .
C/C(CCc1oc2ccc(C)cc2c1-c1ccc(C)o1)=N\O | . | . | 39.8µM*! | . | . | .
CCn1c(SCC(=O)N2CCCCC2C)nc2ccsc2c1=O (stereo not given) | -21.0% | 4.7% | -2.8% | ? | 10µM* | 3.7
CCC[C@H](CN[C@@H](CNC)[C@H](C)CC)NCCc1cc(C(F)(F)F)cc(C(F)(F)F)c1 | ? | ? | -20.5% | 3.26µM* | 11.6µM* | -99.7*
COc1ccc2oc(C(=O)Nc3ccccc3OC)cc(=O)c2c1 | . | . | -28.0% | . | . | .
O=C(N/N=C/c1ccc(O)cc1)c1[nH]c2ccc(Br)cc2c1-c1ccccc1 | 4.11µM* | 4.61µM* | -11.9% | 2.91µM* | 3.66µM* | 122.3
COc1cccc(NC(=O)c2cc(-c3ccncc3)nc3c(C)cc(C)cc23)c1 | ? | -17.9% | 16.4% | 23.1µM* | ? | 71.6
Cc1ccc(CNC(=O)c2cc(-c3ccccc3C)nn2CC2CC(c3cccnc3)=NO2)cc1 (stereo not given) | 3.7% | 4.3% | ? | 20.6µM* | ? | -4.5
CCCc1noc(C(C)Sc2nc(C3CC3)nc3ccccc23)n1 (stereo not given) | . | . | 17.5% | . | . | .
O=C(Cc1ccccc1)N1CCC2(CC1)N(c1ccccc1)C(=O)CS2(=O)=O | . | . | 13.4% | . | . | .
O=C(NCc1ccccc1)c1cc(C2CCCN(C(=O)CCCc3ccccc3)C2)on1 (stereo not given) | -15.8% | -11.8% | 10.7% | 14.6µM* | 14.6µM* | -23.8
Cc1ccc(-c2cc(-c3ccc(F)cc3)c(C#N)c(N)n2)o1 | ? | -17.0% | 7.08µM* | ? | ? | 0.8
CCCN(CCC)c1ncnc2nc[nH]c12 | 1.3% | -16.4% | 19.1% | ? | ? | 20.1
CCCCCN(C(=O)CCC(=O)OCCOc1cccc(Cl)c1)c1c(N)n(CCCC)c(=O)[nH]c1=O | -5.0% | 3.0% | ? | 13µM* | ? | -6.8
O=c1[nH]c2cc3c(cc2cc1C(c1nnnn1C1CCCC1)N1CCCc2ccccc21)OCCO3 (stereo not given) | 0.5% | -0.9% | 2.9% | -13.4% | -1.3% | 1.4
CC1CCN(CC(O)COc2ccc(-c3ccccc3)cc2)CC1 (stereo not given) | -10.2% | ? | -4.3% | 18.4µM* | ? | -29.2
CCNC(=O)CN1CCN(C(=O)C2CCN(c3nc4ccccc4o3)CC2)CC1 | . | . | 4.6% | . | . | .
N#Cc1ccc(C(=O)NC(c2cccs2)C2CCCC2)cc1 (stereo not given) | . | . | -21.1% | . | . | .
